AC50 and outcome data for twelve molecules are collected here from PubChem BioAssay (EPA / NIEHS).

One test has as its system TTR (gene 7276). The experiment in a line: CCTE_GLTED_hTTR_0.125uM: CCTE's human Transthyretin (hTTR) Inhibition Assay, with 0.125uM TTR, Great Lakes Toxicology and Ecology Division (GLTED) Lab (AID 2284431).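 Note: hits lower the fluorescence signal relative to DMSO baseline.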 On the procedure:
CCTE_GLTED_hTTR is a cell-free, single-readout assay designed to test the chemicals' ability to displace T4 from the human transthyretin (TTR) protein. TTR (at 0.125uM or 0.5uM) is incubated in presence of test chemical for 2 hours during which disrupting chemicals displace ANSA from the TTR protein. Results read fluorescence at 380 excitation and 475 emission.CCTE_GLTED_hTTR_0.125uM is the assay component measured from the CCTE_GLTED_hTTR assay. It is designed to make measurements of fluorescent polarization, using a form of binding reporter, as detected with Fluorescence signals by Fluorescence technology.Data from the assay component CCTE_GLTED_hTTR_0.125uM was analyzed at the assay endpoint CCTE_GLTED_hTTR_0.125uM in the positive analysis fitting direction relative to DMSO as the negative control and baseline of activity. Using a type of binding reporter, loss-of-signal activity can be used to understand a chemical's ability to displace T4 from transthyretin. To generalize the intended target to other relatable targets, this assay endpoint is annotated to the 'transporter' intended target family, where the subfamily is 'hormone carrier protein'.
Human transthyretin (TTR) assay, developed at Great Lakes Toxicology and Ecology Division (GLTED) within the EPA's Center for Computational Toxicology and Exposure (CCTE), is designed to test the chemicals' ability to displace T4 from the TTR protein. TTR (0.125uM) is incubated in presence of test chemical for 2 hours during which disrupting chemicals displace ANSA from the TTR protein. Results read fluorescence at 380 excitation and 475 emission.

A short description of test [1]: CCTE_Deisenroth_H295R-HTRF_384WELL_ESTRADIOL: CCTE's H295R-HTRF Assay Evaluation of Estradiol Concentration, Deisenroth Lab (AID 2284361). Conditions: actives raise or lower the signal. The essentials: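 H295R cells exposed 48 h to chemicals at 0.001 - 100 uM final (nine points, triplicate); estradiol in conditioned medium measured by HTRF immunoassay, fitted bidirectionally versus DMSO. Viability by CellTiter-Glo on same plates.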

A short description of test [2]: CCTE_Deisenroth_H295R-HTRF_384WELL_TESTOSTERONE: CCTE's H295R-HTRF Assay Evaluation of Testosterone Concentration, Deisenroth Lab (AID 2284373). As to conditions: actives raise or lower the signal. The essentials:
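Secreted testosterone was quantified by HTRF immunoassay of medium from human adrenocortical H295R cells after 48 h chemical exposure at 0.001–100 uM final. Gain or loss was fitted against DMSO. ATP-based viability was read on matched wells, five experimental replicates.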
Background: In TR-FRET formats the signal depends on donor and acceptor labels being close together.

Test [3] in a line: CCTE_Deisenroth_H295R-HTRF_384WELL_CTOX: Cytotoxicity Assessment in CCTE's H295R-HTRF Assay, Deisenroth Lab (AID 2284380; active = hit-call score of the fitted dose curve at least 0.9, where 1 is the maximum). The essentials: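 H295R adrenocortical carcinoma cells plated 24 h, then exposed 48 h to nine-point series 0.001–100 uM final, triplicate, n=5. ATP measured by CellTiter-Glo 2.0 luminescence on same plates after medium collection; loss versus DMSO.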

The source made the active and inactive calls. Rule for the calls, unless noted: active = hit-call score of the fitted dose curve at least 0.9, where 1 is the maximum; inactive = score below 0.9.

In general, AC50 refers to the midpoint of the concentration-response curve, whichever way the signal moves. On to `Cn1c(-c2ccccc2)cc(-c2ccccc2)[n+]1C`, for which the AC50 in the test with TTR (gene 7276) was 27.8 µM (active).

With `CCOc1nc(C(Cl)(Cl)Cl)ns1`, the AC50 with TTR (gene 7276) was 5.26 µM (active).

For the molecule `N#Cc1c[nH]cc1-c1cccc2c1OC(F)(F)O2`, the concentration at half-maximal activity (AC50) with TTR (gene 7276) is 0.5 µM (active).

In the case of `CO/N=C(/C1=NOCCO1)c1ccccc1Oc1ncnc(Oc2ccccc2Cl)c1F`, the AC50 in the test with TTR (gene 7276) is 5.22 µM (active).

Consider `O=C1C2CC=CCC2C(=O)N1SC(Cl)(Cl)Cl` (stereo not drawn), for which the AC50 in the test on TTR (gene 7276) is 21.1 µM (active).

As to `COP(=S)(OC)Oc1ccc([N+](=O)[O-])c(C)c1`, the concentration at half-maximal activity (AC50) in the test on TTR (gene 7276) was 8.85 µM (active).

For the molecule `CC(C)NC(=O)N1CC(=O)N(c2cc(Cl)cc(Cl)c2)C1=O`, the AC50 in the test on TTR (gene 7276) is 2.51 µM (active).

Turning to `CC(C)(C)C(=O)C(Oc1ccc(Cl)cc1)n1cncn1` (stereo not drawn), the molecule was classed as inactive in test [1] and in test [3]. In test [2], the AC50 was 8.94 µM (active).

Take `CCOP(=O)(OCC)Oc1nc(Cl)c(Cl)cc1Cl`: the AC50 in the test with TTR (gene 7276) was 0.395 µM (active).

With `CCCCC(C#N)(Cn1cncn1)c1ccc(Cl)cc1` (stereo not drawn), the molecule was classed as inactive in test [1], in test [2] and in test [3].

Take `CCSC(=O)N1CCCCCC1`: the call in test [1], in test [2] and in test [3] was inactive.

`COc1cc(Cl)c(OC)cc1Cl`: in the test on TTR (gene 7276), the AC50 is 4.26 µM (active).
